Measured values reported in PubChem BioAssay.
Inconclusive results are not listed. The source made the active and inactive calls. Unless noted, no stated cut-off is given here; in the data, active means percent of DMSO control GFP below about 86%; inactive means the rest, inconclusive results apart.

Key:
[1] = rapamycin-like changes in RPL19A-GFP expression – cell-based, S. cerevisiae, multiplex flow cytometry, primary screen (AID 1862);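 further: lower values mimic rapamycin by blocking the RPL19A rise seen in DMSO cells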; conditions: S. cerevisiae RPL19A-GFP strain, flow cytometry fluorescence, 3 h; at 10 µM; stronger effect = lower value
[2] = TOR pathway GLN3 branch reporter MEP2-GFP changes – S. cerevisiae, multiplex flow cytometry, primary screen (AID 1867;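 active means GFP response, as percent of the DMSO control, above the screen-wide mean plus 3 SD, about 139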;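 further: median GFP channel fluorescence of barcode-gated MEP2-GFP cells measured by flow cytometry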); conditions: S. cerevisiae MEP2-GFP strain, 3 h, at 10 µM, stronger effect = higher value, 100% means same as DMSO wells
[3] = TOR pathway RTG branch CIT2 reporter changes – S. cerevisiae, GFP fusion, multiplex flow cytometry, primary screen (AID 1870;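 active means percent response above a set limit, the screen-wide mean plus 3 SD, cut at about 130% in these data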;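 further: barcoded CIT2-GFP strain pooled with four other GFP strains with rapamycin as positive control; median GFP fluorescence per well over plate mean of DMSO wells so 100% = DMSO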); conditions: S. cerevisiae CIT2-GFP expression, 3 h, at 10 µM, stronger effect = higher value
[4] = TOR pathway LAP4-GFP level changes – S. cerevisiae, multiplex flow cytometry, primary screen (AID 1873;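 active means GFP signal, as percent of the solvent control, above the screen mean plus 3 SD, about 149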); conditions: S. cerevisiae LAP4-GFP expression, 3 h, at 10 µM, stronger effect = higher value
[5] = yeast AGP1-GFP level changes, GLN3 branch – cell-based, multiplex flow cytometry, S. cerevisiae, primary screen (AID 1887;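 active means GFP signal above the screen-wide mean plus 3 SD, that is over about 124.5% of the solvent control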;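 further: AGP1-GFP fusion strain of S. cerevisiae within a five-strain barcoded multiplex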); conditions: 3 h, at 10 µM, stronger effect = higher value
[6] = reduced mouse 2C T cell binding to pMHC/ICAM-1 vesicles – MLPCN validation set, flow cytometry, LFA-1/ICAM-1 modulator project, pilot screen (AID 2523;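 active means response below a set limit, under 55% cells CD8-positive and vesicle-bound, and CD8 cells' 90th-percentile brightness under 279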;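 on vesicle binding response: mean PE anti-B7-1 fluorescence of CD8+ cells relative to row control; 100% = QL9-loaded vesicles with DMSO vehicle in the same plate row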); conditions: 2C mouse CD8+ T cells, at 7 µM, stronger effect = lower value; double positive events: measured here: CD8+/vesicle+ event percentage
[7] = target: Integrin beta-1 (Homo sapiens) + Integrin alpha-4 (Homo sapiens) (UniProt P13612+P05556); assay: alpha4beta1 integrin LIBS antibody binding reduction – U937 cells, HUTS-21 mAb, flow cytometry, validation set, VLA-4 allosteric modulator project, pilot screen (AID 2674;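 active means inhibition above 50%, about 3 SD of the validation set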;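 further: antibody binding induced by the VLA-4 ligand LDV present at three times its Kd; 0% = LDV ligand with antibody and no compound and 100% = antibody without LDV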); conditions: HUTS-21 LIBS mAb binding, at 6.7 µM, stronger effect = higher value, binding induced by LDV ligand
Sequence of Integrin beta-1 (Homo sapiens) + Integrin alpha-4 (Homo sapiens) (P05556 whole entry, looked up): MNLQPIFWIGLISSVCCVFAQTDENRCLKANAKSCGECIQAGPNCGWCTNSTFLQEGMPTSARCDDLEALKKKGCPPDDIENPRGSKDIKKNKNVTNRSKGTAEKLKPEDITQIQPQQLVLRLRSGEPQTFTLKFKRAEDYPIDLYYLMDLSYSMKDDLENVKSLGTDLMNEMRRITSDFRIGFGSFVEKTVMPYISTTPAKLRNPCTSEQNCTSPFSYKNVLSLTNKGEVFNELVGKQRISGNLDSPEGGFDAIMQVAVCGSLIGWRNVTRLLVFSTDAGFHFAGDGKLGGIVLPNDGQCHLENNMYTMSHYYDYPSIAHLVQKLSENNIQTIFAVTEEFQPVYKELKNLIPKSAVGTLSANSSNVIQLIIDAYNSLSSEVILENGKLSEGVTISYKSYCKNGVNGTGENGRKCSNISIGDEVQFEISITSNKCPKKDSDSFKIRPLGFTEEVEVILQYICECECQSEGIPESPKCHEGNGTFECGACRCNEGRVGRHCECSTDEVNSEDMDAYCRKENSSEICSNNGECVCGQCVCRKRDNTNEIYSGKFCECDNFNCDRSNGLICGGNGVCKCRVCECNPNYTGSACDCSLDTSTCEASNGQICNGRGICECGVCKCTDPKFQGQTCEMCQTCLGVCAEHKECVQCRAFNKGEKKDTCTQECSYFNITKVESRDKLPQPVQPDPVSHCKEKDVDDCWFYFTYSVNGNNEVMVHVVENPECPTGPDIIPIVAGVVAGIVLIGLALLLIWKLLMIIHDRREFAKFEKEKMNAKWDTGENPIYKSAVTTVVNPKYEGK
Sequence of Integrin beta-1 (Homo sapiens) + Integrin alpha-4 (Homo sapiens) (P13612 whole entry, looked up): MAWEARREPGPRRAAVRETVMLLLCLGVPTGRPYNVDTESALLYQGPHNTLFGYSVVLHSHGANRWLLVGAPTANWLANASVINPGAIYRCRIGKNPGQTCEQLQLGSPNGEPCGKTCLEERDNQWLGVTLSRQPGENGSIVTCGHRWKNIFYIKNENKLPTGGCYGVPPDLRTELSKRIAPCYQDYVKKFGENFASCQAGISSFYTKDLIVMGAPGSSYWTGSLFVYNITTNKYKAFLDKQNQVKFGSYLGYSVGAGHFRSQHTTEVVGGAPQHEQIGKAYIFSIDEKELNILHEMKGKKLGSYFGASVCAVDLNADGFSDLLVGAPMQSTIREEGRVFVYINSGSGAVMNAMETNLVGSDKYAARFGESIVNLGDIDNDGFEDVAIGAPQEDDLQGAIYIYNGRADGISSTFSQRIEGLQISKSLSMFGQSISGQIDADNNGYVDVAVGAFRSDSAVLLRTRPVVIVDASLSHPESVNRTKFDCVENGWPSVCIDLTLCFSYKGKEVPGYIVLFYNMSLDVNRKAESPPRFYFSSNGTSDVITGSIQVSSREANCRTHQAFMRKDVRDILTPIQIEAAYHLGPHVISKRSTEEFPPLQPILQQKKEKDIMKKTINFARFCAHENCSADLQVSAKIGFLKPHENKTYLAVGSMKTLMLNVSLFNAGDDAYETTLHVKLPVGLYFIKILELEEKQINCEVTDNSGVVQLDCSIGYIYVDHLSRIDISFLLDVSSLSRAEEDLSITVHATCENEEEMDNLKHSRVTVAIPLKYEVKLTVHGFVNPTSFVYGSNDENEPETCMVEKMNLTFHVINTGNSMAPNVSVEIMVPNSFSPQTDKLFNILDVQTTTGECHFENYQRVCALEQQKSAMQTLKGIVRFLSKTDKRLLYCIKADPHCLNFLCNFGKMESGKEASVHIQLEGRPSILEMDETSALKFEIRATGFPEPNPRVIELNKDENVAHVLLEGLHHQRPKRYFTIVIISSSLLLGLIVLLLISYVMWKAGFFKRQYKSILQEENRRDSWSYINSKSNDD

[8] = target: Beta-adrenergic receptor kinase 1 (Homo sapiens) (UniProt P25098); assay: GRK2 binders displacing RNA aptamer, biochemical, validation, human GRK2, bead flow cytometry (AID 488806;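 active means aptamer binding inhibition above 30%, about 3 SD of noise from non-fluorescent compounds; inactive means inhibition at or below 30%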); conditions: bead-bound GRK2, FAM-aptamer displacement, at 10 µM, stronger effect = higher value
Sequence of Beta-adrenergic receptor kinase 1 (Homo sapiens) (P25098 whole entry, looked up): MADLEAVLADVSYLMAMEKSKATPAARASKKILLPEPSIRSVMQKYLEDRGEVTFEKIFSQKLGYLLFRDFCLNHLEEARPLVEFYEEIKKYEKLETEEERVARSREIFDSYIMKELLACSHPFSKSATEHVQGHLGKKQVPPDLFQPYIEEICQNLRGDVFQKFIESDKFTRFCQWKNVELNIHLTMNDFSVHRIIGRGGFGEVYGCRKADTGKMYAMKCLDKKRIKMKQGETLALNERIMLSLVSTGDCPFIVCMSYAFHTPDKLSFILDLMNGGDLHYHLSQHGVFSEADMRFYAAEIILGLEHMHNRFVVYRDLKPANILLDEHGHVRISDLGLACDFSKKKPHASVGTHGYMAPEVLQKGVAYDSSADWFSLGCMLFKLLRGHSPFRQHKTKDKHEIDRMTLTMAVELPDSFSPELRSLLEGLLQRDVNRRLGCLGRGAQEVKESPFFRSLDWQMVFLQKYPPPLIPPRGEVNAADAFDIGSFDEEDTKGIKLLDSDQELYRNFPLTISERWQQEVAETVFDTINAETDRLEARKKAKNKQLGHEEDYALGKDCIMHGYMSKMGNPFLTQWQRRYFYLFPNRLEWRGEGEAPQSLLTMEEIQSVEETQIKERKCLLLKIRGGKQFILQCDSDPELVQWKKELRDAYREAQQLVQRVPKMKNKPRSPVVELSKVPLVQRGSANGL

[9] = target: Beta-2 adrenergic receptor (Homo sapiens) (UniProt P07550); assay: agonist-induced loss of surface beta2AR – cell-based, FAP fluorogen, flow cytometry, validation set, pilot screen (AID 504459;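 active means percent response above 42, roughly 3 SD of non-fluorescent test compounds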;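 further: agonist-driven loss of surface beta2AR via internalization measured by FAP dye flow cytometry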); conditions: Am2.2-beta2AR cells, at 10 µM, stronger effect = higher value
Sequence of Beta-2 adrenergic receptor (Homo sapiens) (P07550 whole entry, looked up): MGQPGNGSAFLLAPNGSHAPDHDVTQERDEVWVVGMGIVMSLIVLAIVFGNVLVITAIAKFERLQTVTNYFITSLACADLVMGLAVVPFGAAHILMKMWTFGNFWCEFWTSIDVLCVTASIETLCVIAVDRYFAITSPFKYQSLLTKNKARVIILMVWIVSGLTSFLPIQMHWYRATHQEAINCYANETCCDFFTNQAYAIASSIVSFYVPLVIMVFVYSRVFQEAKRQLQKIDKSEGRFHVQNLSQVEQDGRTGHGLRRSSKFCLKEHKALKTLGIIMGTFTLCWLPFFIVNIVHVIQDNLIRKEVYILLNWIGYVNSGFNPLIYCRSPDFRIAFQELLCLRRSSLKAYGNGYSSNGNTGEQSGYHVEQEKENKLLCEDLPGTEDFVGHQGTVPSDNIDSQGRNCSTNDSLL

[10] = target: AP-2 complex subunit beta (Homo sapiens) (UniProt P63010); assay: beta-arrestin/AP2 interaction blockers – biochemical, validation set, GST-AP2 beads, flow cytometry, pilot screen (AID 504541;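 active means inhibition above 54%, about 3 SD of non-fluorescent compounds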;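 further: AP2 carries R879A mutation and is captured from E. coli lysate; bead-bound FITC arrestin peptide fluorescence measuring arrestin peptide binding to AP2; 0% = DMSO wells and 100% = excess unlabeled arrestin peptide control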); conditions: FITC arrestin peptide, at 10 µM, stronger effect = higher value, AP2 beta2 appendage fragment, R879A mutant
Sequence of AP-2 complex subunit beta (Homo sapiens) (P63010 whole entry, looked up, the tested form may be a part, one chain of several): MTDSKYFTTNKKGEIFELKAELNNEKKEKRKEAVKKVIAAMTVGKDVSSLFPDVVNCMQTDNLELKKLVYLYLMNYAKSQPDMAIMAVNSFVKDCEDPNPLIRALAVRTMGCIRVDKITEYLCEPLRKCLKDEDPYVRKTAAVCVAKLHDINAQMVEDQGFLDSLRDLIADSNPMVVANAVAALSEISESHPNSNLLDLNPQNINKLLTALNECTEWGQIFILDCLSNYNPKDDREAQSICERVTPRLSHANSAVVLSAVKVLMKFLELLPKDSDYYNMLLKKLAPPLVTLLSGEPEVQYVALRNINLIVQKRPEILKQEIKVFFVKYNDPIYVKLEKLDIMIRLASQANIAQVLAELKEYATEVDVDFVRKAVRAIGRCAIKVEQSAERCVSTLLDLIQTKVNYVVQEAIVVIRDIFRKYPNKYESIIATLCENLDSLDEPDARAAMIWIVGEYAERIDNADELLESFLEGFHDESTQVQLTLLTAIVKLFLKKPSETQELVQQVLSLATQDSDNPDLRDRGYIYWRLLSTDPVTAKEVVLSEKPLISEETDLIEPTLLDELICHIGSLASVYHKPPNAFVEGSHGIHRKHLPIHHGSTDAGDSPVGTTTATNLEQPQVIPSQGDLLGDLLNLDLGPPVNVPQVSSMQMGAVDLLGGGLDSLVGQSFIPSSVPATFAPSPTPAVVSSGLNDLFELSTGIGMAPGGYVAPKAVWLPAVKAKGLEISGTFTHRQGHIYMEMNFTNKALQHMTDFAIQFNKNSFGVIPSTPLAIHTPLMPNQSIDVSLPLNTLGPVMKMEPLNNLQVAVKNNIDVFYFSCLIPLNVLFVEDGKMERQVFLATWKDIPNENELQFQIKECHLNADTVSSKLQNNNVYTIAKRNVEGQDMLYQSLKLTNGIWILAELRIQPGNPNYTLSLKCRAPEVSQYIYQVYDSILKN

[11] = cytosolic pH regulators acting via V-ATPase – S. cerevisiae, pHLuorin, HTS validation (AID 504600; in the data active means response above about 15%;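 further: plate controls were DMSO for no effect and reference compound for full effect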); conditions: V-ATPase proton transport, at 10 µM, stronger effect = higher value
[12] = test system: anti-desmoglein-3 scFv antibody binding to human DSG3; assay: blockers of pathogenic pemphigus antibody–desmoglein-3 binding – biochemical, validation compound set, bead-based, flow cytometry, pilot screen (AID 588368;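 active means binding below the plate cutoff, the plate median minus 3 SD, with a reading above zero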;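 further: signal is the median channel fluorescence of bead-bound GFP antibody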); conditions: Protein G beads, DSG3-Fc, scFv-GFP binding, at 10 µM, stronger effect = lower value
[13] = Nile Red efflux blockade in pump-expressing yeast – validation compound set, multiplex, phenotypic, pilot screen (AID 588506;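 active means efflux inhibition above 0.42, the validation set average plus 4 SD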;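 further: Nile Red retained in cells so higher fluorescence means more efflux inhibition; 0 = negative control wells and 1 = enniatin B 25 µM full block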); conditions: S. cerevisiae pump-expressing triplex, Nile Red efflux flow cytometry; at 10 µM; stronger effect = higher value; the pumps come from Candida albicans
[14] = target: ATP-binding cassette sub-family B member 6 (Homo sapiens) (UniProt Q9NP58); assay: blockers of ABCB6-driven porphyrin uptake – K562-ABCB6 cells, flow cytometry, validation set, pilot screen (AID 588550;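 active means inhibition above the screen-wide mean plus 3 SD, about 51%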;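 further: 0% = DMSO wells and 100% = benzethonium chloride 70 µM positive control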); conditions: K562-ABCB6 porphyrin accumulation, 1 h, at 10 µM, stronger effect = higher value
Sequence of ATP-binding cassette sub-family B member 6 (Homo sapiens) (Q9NP58 whole entry, looked up): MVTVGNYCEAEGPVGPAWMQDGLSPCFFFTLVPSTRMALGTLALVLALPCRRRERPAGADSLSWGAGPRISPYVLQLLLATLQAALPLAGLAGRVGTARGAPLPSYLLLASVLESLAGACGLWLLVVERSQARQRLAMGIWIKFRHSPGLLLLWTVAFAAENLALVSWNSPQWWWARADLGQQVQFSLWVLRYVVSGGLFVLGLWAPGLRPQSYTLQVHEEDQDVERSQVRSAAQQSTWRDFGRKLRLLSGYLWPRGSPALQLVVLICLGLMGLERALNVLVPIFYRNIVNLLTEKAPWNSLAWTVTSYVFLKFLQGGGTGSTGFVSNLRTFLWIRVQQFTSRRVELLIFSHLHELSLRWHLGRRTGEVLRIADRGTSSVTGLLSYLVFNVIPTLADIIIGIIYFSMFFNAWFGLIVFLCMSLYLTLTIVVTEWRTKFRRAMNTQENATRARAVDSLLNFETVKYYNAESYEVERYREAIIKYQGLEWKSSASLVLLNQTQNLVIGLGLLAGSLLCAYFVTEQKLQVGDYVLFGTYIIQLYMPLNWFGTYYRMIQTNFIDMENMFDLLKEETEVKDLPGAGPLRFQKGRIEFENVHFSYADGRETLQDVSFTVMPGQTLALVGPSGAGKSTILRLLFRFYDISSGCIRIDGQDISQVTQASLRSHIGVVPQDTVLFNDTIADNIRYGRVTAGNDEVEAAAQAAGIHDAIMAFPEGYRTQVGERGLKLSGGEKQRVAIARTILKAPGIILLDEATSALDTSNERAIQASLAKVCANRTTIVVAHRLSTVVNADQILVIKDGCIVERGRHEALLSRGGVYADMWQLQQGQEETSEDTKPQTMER

[15] = AML differentiation inducers, ER-HoxA9 marrow cells – cell-based, GFP/MAC1 double positive, flow cytometry, validation set, primary screen (AID 588685;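 active means differentiation response of at least 50%, scaled between solvent and reference control, from cells with both markers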;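 further: compound exposure lasts four days before antibody staining and flow analysis; 0% = DMSO wells and 100% = 5 µM fulvestrant positive control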); conditions: stronger effect = higher value, normalized: vehicle 0, fulvestrant 100
[16] = calorie-restriction mimetic ROS inhibitors, yeast – validation compound set, pilot screen (AID 2706;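 active means superoxide response below 65% of plate, a cut near 3 SD across the whole screen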;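 further: yeast exposed to compound for one week at 30 degrees C before staining; 100% = mean of all compound wells on the same plate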); conditions: S. cerevisiae aging, superoxide DHE fluorescence; at 10 µM, stronger effect = lower value

CC(=O)Nc1nc(CCC(C)C)cc2c1c(=O)oc1ccccc12
inactive: percent of DMSO control GFP [1] 102% | GFP response vs DMSO [2] 98.3% | percent response of DMSO control [3] 100% | GFP response vs DMSO [4] 96% | GFP response, % of DMSO [5] 88.6% | vesicle binding response [6] 77.6% | inhibition [7] 1.62% | aptamer binding inhibition [8] 0% | response [9] -19.1% | inhibition [10] 2.41% | response [11] 0.7% | binding (% of control) [12] 75.5% | efflux inhibition (fraction of control) [13] 0.39 | inhibition [14] -8% | differentiation response [15] 16.9%
60.5%: double positive events [6]

CCc1cc2c(=O)c(-c3ccc(F)cc3)c(C)oc2cc1OCC(=O)O
70.6%: double positive events [6]
active: efflux inhibition (fraction of control) [13] 0.43
inactive: percent of DMSO control GFP [1] 107% | GFP response vs DMSO [2] 98.3% | percent response of DMSO control [3] 104% | GFP response vs DMSO [4] 88.1% | GFP response, % of DMSO [5] 100% | vesicle binding response [6] 168% | inhibition [7] 6.81% | aptamer binding inhibition [8] -3% | response [9] -3.44% | inhibition [10] -6.22% | response [11] 0.76% | binding (% of control) [12] 104% | inhibition [14] -6% | differentiation response [15] 30.5%

CCCC(=O)Nc1ccc(OCC(O)CNC(C)C)c(C(C)=O)c1 (stereo not drawn)
59.8%: double positive events [6]
inactive: percent of DMSO control GFP [1] 99% | GFP response vs DMSO [2] 101% | percent response of DMSO control [3] 100% | GFP response vs DMSO [4] 106% | GFP response, % of DMSO [5] 99.2% | vesicle binding response [6] 2400% | inhibition [7] -24.6% | superoxide response (% of plate) [16] 106% | aptamer binding inhibition [8] -5% | response [11] -0.74% | binding (% of control) [12] 200% | efflux inhibition (fraction of control) [13] -0.57 | inhibition [14] -3% | differentiation response [15] 11.1%

C/C=C/Cn1c(SC)nc2c1c(=O)[nH]c(=O)n2C
active: efflux inhibition (fraction of control) [13] 0.78
inactive: percent of DMSO control GFP [1] 102% | GFP response vs DMSO [2] 101% | percent response of DMSO control [3] 95.9% | GFP response vs DMSO [4] 93.3% | GFP response, % of DMSO [5] 93.4% | vesicle binding response [6] 124% | inhibition [7] 3.49% | superoxide response (% of plate) [16] 97.4% | aptamer binding inhibition [8] 0% | inhibition [10] 34.4% | response [11] 1.09% | binding (% of control) [12] 103% | inhibition [14] 0% | differentiation response [15] -14.7%
59%: double positive events [6]

COc1ccccc1-c1ccc(/C=C2/C=C(CC(C)C)OC2=O)o1
inactive: percent of DMSO control GFP [1] 99.5% | GFP response vs DMSO [2] 101% | percent response of DMSO control [3] 93% | GFP response vs DMSO [4] 105% | GFP response, % of DMSO [5] 90.1% | vesicle binding response [6] 120% | inhibition [7] -43.1% | superoxide response (% of plate) [16] 103% | aptamer binding inhibition [8] 2% | inhibition [10] 2.34% | response [11] 1.04% | binding (% of control) [12] 99.5% | inhibition [14] 5% | differentiation response [15] -22.8%
58.1%: double positive events [6]
active: efflux inhibition (fraction of control) [13] 0.75

N#Cc1c2c(c(-c3ccccc3)[nH]c1=O)CCCC2
56.8%: double positive events [6]
inactive: percent of DMSO control GFP [1] 102% | GFP response vs DMSO [2] 98.9% | percent response of DMSO control [3] 103% | GFP response vs DMSO [4] 85.3% | GFP response, % of DMSO [5] 100% | vesicle binding response [6] 158% | inhibition [7] -7.7% | superoxide response (% of plate) [16] 94% | aptamer binding inhibition [8] 3% | inhibition [10] -4.92% | response [11] -1.34% | binding (% of control) [12] 98.8% | efflux inhibition (fraction of control) [13] -0.05 | inhibition [14] 5% | differentiation response [15] -22.8%

CN1C(=O)C(O)(CC(=O)c2ccccc2O)c2cc(Br)ccc21 (stereo not drawn)
inactive: percent of DMSO control GFP [1] 100% | GFP response vs DMSO [2] 107% | percent response of DMSO control [3] 109% | GFP response vs DMSO [4] 115% | GFP response, % of DMSO [5] 106% | vesicle binding response [6] 199% | inhibition [7] 16.6% | superoxide response (% of plate) [16] 101% | aptamer binding inhibition [8] 0% | inhibition [10] 4.33% | response [11] 0.66% | binding (% of control) [12] 99% | efflux inhibition (fraction of control) [13] -0.09 | inhibition [14] 9% | differentiation response [15] 7.87%
57.7%: double positive events [6]

CCCOc1ccc(-c2cc(C(=O)NCC3CCCO3)c3ccccc3n2)cc1 (stereo not drawn)
55.9%: double positive events [6]
inactive: percent of DMSO control GFP [1] 99.5% | GFP response vs DMSO [2] 102% | percent response of DMSO control [3] 91% | GFP response vs DMSO [4] 105% | GFP response, % of DMSO [5] 84.4% | vesicle binding response [6] 199% | inhibition [7] 13.8% | superoxide response (% of plate) [16] 91.2% | aptamer binding inhibition [8] 1% | inhibition [10] -3.49% | response [11] 6.44% | binding (% of control) [12] 97.3% | efflux inhibition (fraction of control) [13] 0.18 | inhibition [14] 12% | differentiation response [15] 7.87%

N=C(N)c1ccc(OCCCCCOc2ccc(C(=N)N)cc2)cc1
53.8%: double positive events [6]
inactive: percent of DMSO control GFP [1] 107% | GFP response vs DMSO [2] 105% | percent response of DMSO control [3] 96.5% | GFP response vs DMSO [4] 110% | GFP response, % of DMSO [5] 99.6% | inhibition [7] -7.79% | superoxide response (% of plate) [16] 98% | aptamer binding inhibition [8] -23% | response [9] 20.7% | inhibition [10] -15.3% | response [11] -1.89% | binding (% of control) [12] 112% | efflux inhibition (fraction of control) [13] 0.285 | inhibition [14] 9% | differentiation response [15] 8.59%

Clc1ccc(Cn2c(CN3CCCC3)nc3ccccc32)cc1
inactive: percent of DMSO control GFP [1] 100% | GFP response vs DMSO [2] 104% | percent response of DMSO control [3] 107% | GFP response vs DMSO [4] 100% | GFP response, % of DMSO [5] 102% | vesicle binding response [6] 98% | superoxide response (% of plate) [16] 105% | aptamer binding inhibition [8] -1% | inhibition [10] 1.97% | response [11] -2.91% | binding (% of control) [12] 102% | efflux inhibition (fraction of control) [13] -0.43 | inhibition [14] 4% | differentiation response [15] -22.8%
56.4%: double positive events [6]
